PubChem BioAssay (NCI)
This is part of a sample that, as a whole, favours compounds with a hit. Of some 83,000 tested, about 20% had one in any assay.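 Assay: single dose, 48 h. Readout: percent growth (0 = no net growth; negative = cell death). Active: <10.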 Unmarked numbers belong to inactive results. The source made the active and inactive calls.

Experiments:
Test in all cases: NCI-60 one-dose screen, 48 h (100 = growth as untreated, 0 = no growth, -100 = all killed)
Details in all cases: 10 µM unless noted
[1] = test system: DU-145 prostate
[2] = test system: K-562 leukemia
[3] = test system: MALME-3M melanoma
[4] = test system: MDA-MB-231 breast
[5] = test system: RXF 393 renal
[6] = test system: SF-268 CNS
[7] = test system: SF-295 CNS
[8] = test system: SF-539 CNS
[9] = test system: UACC-257 melanoma
[10] = test system: HCT-15 colon
[11] = test system: HT29 colon
[12] = test system: SNB-75 CNS
[13] = test system: SNB-19 CNS
[14] = test system: U251 CNS
[15] = test system: PC-3 prostate
[16] = test system: SK-MEL-5 melanoma
[17] = test system: UACC-62 melanoma
[18] = test system: LOX IMVI melanoma
[19] = test system: SK-MEL-28 melanoma

Structure (SMILES)	growth [1]	growth [2]	growth [3]	growth [4]	growth [5]	growth [6]	growth [7]	growth [8]	growth [9]	growth [10]	growth [11]	growth [12]	growth [13]	growth [14]	growth [15]	growth [16]	growth [17]	growth [18]	growth [19]
O=c1c2cc(F)ccc2sc2c(NCCCN3CCCC3)nc3ccccc3c12	60.1%	-29.7% (active)	26.5%	21.1%	22.7%	47.6%	55.1%	65.3%	54.2%	7.59% (active)	5.1% (active)	21.5%	53.6%	33.2%	43.8%	58.8%	-75.9% (active)	-87.1% (active)	-52.8% (active)
CC1=CN2C(=O)C3C4=C(CCCC4)SC3N=C2CN1c1c(C)cccc1C (stereo not drawn)	104%	45.8%	89.7%	83.9%	67%	89.1%	81.6%	96.7%	99.4%	49.8%	84%	106%	104%	65%	63.4%	87.2%	66.4%	79.2%	110%
Cc1cc(C(=O)c2ccccc2)c(C)c2c1[nH]c1ccc(Cl)cc12	1.86% (active)	11.9%	33.7%	30.6%	18.9%	22.8%	6.92% (active)	-14.9% (active)	66.1%	7.78% (active)	5.31% (active)	-10.1% (active)	52.3%	20.8%	23.8%	2.39% (active)	54.9%	10.2%	59.1%
C=C1C(=O)O[C@H]2[C@H]1CC/C(CNC(=O)/C=C/c1ccc(Cl)cc1Cl)=C\CC[C@@]1(C)O[C@@H]21	-80.7% (active)	-31.2% (active)	-89.8% (active)	-42.1% (active)	-84.6% (active)	-69.7% (active)	39.2%	-72.4% (active)	-51.7% (active)	-64% (active)	-58.4% (active)	21.3%	37.4%	8.28% (active)	-26.4% (active)		-65.2% (active)	-97.2% (active)	-68.2% (active)
COc1cc2nc(Cl)nc(Nc3ccc(S(=O)(=O)Nc4nccs4)cc3)c2cc1OC	119%	115%	112%	109%	110%	109%	104%	85.9%	103%	96.3%	117%	87.1%	102%	96.3%	91.6%	102%	96%	86.5%	115%
c1ccc2cc3nc4cc5ccccc5cc4nc3cc2c1	110%	95.1%	134%	86.6%	137%	97.7%	134%	108%	98.2%	96.9%	103%	89.3%	97.2%	101%	85%	102%	96.5%	86.1%	96.9%
CN(Cc1cnc2nc(N)nc(N)c2n1)c1ccc(C(=O)N[C@@H](CCc2nn[nH]n2)c2nn[nH]n2)cc1	32.8%	18.1%	68.9%	111%	71.1%	39%	40.8%	46.6%	55.8%	25.2%	27%	76.6%	53.4%	50.6%	32.6%	41.2%	21.5%	16.1%	103%
COc1cc(C2NC(=O)c3ccccc3N2)ccc1OCCCCCOc1c(OC)cc(C2=NOC(c3cc(OC)c(OC)c(OC)c3)C2)cc1OC (stereo not drawn)	118%	59.7%	53.9%	82.5%	104%	67.4%	24.9%	83.2%	44%	73%	94.2%	101%	80.2%	84.2%	36.8%	-2.4% (active)	53.3%	61%	69.4%
CC/C=C\C[C@H](O)C/C=C1/C(=O)C=C[C@@H]1C/C=C\CCCC(=O)OC	20.2%	2.74% (active)	9.07% (active)	11.9%	-19.6% (active)	15.1%	-1.98% (active)	7.57% (active)	-17.5% (active)	-20.3% (active)	-54.7% (active)	57.8%	35.2%	-72.8% (active)	-11.3% (active)	-84.7% (active)	-40.3% (active)	-76.9% (active)	-34.3% (active)
NC(=S)N/N=C/Cc1ccccc1	110%	88.4%	119%	101%	103%	105%	97.7%	109%	59.7%	87.4%	94.7%	110%	104%	98.4%	91.4%	107%	108%	73%	109%
CCOC(=O)c1c2c(n3ccc(NC(=O)OC(C)(C)C)cc13)C(=O)c1ncccc1C2=O	-30.2% (active)	-23.9% (active)	-21.6% (active)	2.02% (active)	-38.4% (active)	-16.7% (active)	-67.1% (active)	-45.9% (active)	-40.9% (active)	-69.5% (active)	-50.9% (active)	-32.2% (active)	-54.4% (active)	-80.8% (active)	-1.36% (active)	-96% (active)	-75.8% (active)	-68.8% (active)	-18.4% (active)
